Shown are actives, neighbours in structure and some others; about 4.6% of the full set was active somewhere.
D1 agonist: Allosteric Agonists of the Human D1 Dopamine Receptor: qHTS. D(1A) dopamine receptor (Homo sapiens), P21728. HEK293 T-REx D1 cells, calcium flux, agonist mode. activation, % at 2 µM. hit rate 1% among 360,000. AID 504660, 2011
Target sequence (P21728 whole entry, looked up): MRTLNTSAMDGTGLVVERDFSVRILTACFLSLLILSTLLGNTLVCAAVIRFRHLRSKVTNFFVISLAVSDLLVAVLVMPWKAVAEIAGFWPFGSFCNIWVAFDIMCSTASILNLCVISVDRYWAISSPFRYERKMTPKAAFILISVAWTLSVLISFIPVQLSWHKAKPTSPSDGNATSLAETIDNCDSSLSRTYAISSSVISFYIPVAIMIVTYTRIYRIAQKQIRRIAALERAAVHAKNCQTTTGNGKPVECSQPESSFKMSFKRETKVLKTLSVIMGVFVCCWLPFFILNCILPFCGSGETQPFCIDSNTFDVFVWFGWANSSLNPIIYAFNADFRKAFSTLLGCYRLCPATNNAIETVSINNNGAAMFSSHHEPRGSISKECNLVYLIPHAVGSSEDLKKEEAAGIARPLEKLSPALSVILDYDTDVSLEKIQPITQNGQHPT
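Tetracycline-induced HEK293 TREx D1 cells, force-coupled to calcium signalling, were dye-loaded with a no-wash calcium kit. Compound was pin-added after a 10 s baseline. Fluorescence was read kinetically at 1 cycle/s for 180 s, with calcium rises flagged as agonism.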
TRHR ag: qHTS for Small Molecule Agonists and Allosteric Enhancers of Human TRH Receptor: Primary Screen for Agonists. Thyrotropin-releasing hormone receptor (Homo sapiens), P34981. TRHR cells, calcium flux fluo-8, FDSS agonist mode. activation, % at 2 µM. hit rate 0.18% among 360,000. AID 493084, 2011
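TRHR-expressing cells loaded with fluo-8 calcium dye; 23 nL library compound pin-transferred, kinetic FDSS fluorescence (Ex 480/Em 530) recorded about 180 s for agonist-induced calcium release, before a 10 nM TRH EC20 addition for potentiator mode.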
D1 PAM: Potentiators of Human D1 Dopamine Receptor: qHTS; D(1A) dopamine receptor (Homo sapiens), P21728; HEK293 TREx D1 cells, calcium flux, dopamine EC20 potentiation; potentiation, % at 10 µM; hit rate 0.036% among 360,000; AID 504651, 2011; in the data active = potentiation above about 30%
TRHR enhancer: qHTS for Small Molecule Agonists and Allosteric Enhancers of Human TRH Receptor: Primary Screen for Enhancers; Thyrotropin-releasing hormone receptor (Homo sapiens), P34981; TRHR cells, fluo-8 calcium fluorescence, EC20 TRH enhancement; enhancement, % at 2 µM; hit rate 0.66% among 360,000; in the data active = enhancement above about 30%
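TRHR-expressing cells loaded with fluo-8 calcium dye were read kinetically (ex 480/em 530) during compound addition, then stimulated with an EC20 of TRH (10 nM final). Enhancement of the Gq-mediated intracellular calcium response was scored.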
D1 antagonist: Antagonist of Human D 1 Dopamine Receptor: qHTS; hit rate 3.2% among 360,000; activity change, negative = inhibition, % at 10 µM; D(1A) dopamine receptor (Homo sapiens), P21728; HEK293 TREx D1 cells, calcium flux, dopamine EC80; hits give low values; in the data active = activity change below about -30%
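Kinetic fluorescence of a calcium dye serves as the read-out. D1-expressing Hek293 Trex cells, induced overnight at 30 C, are exposed to compound for 180 s before an EC80 dopamine addition, then read 180 s further.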
Each line names hits and unclear results; the compound was inactive in the other large screens; ! = a repeat was not active. Rule as the data show it, unless noted: active = activation above about 30%; inactive = the rest.

Cc1ccccc1Nc1ncnc2c1c(-c1ccccc1)cn2-c1ccc(F)cc1	D1 antagonist -34
C/C(=N\NC(=O)c1ccc(CSc2nncn2C)cc1)c1ccc(Cl)cc1	D1 antagonist -31.5
O=[N+]([O-])c1ccc(N2CCN(Cc3cccc([N+](=O)[O-])c3)CC2)cc1	D1 antagonist -39.9
Cc1c(NC(=O)C(C)OC(=O)COc2ccccc2)c(=O)n(-c2ccccc2)n1C (stereo unspecified)	none
Oc1c(C=C2N=c3ccccc3=N2)sc(=S)n1C1CCCC1	D1 antagonist -71
Clc1ccc2c(c1)C(N1CCNCC1)Cc1ccccc1S2 (stereo unspecified)	D1 antagonist -86
COc1cc(NC(=O)C2CCN(S(=O)(=O)c3ccc4c(c3)oc(=O)n4C)CC2)cc(OC)c1	none
CCOC(=O)CN(C(=O)CSc1nnc(COc2ccc(OC)cc2)n1C)c1ccccc1	D1 antagonist -46
CC(C)(C)c1ccc(OCCSc2nc(-c3cccs3)nc3cc(=O)[nH]n23)cc1	none
COc1ccc(Cn2c(CO)cnc2SCc2ccc(C)cc2)cc1	none
Cc1nc(N2CCCC2)c2c(C(=O)Nc3cccc(Cl)c3C)c(C)oc2n1	none
COc1ccccc1CNC(=O)CN1C(=O)CSc2ccc(S(=O)(=O)N3CCCCC3)cc21	none
CN(C)c1ccc2nc3c(=O)[nH]c(=O)nc-3n(CC(O)C(O)C(O)CO)c2c1 (stereo unspecified)	D1 agonist 46.2
O=C(Nc1ccccc1)c1cnc[nH]1	none
O=C(NCc1cccnc1)c1nnc(Cc2ccc(F)cc2)o1	none
COn1c2c(c3c4no[n+]([O-])c4ccc31)CCCC2	none
COc1cc(CCCN2C(=O)C(=O)NC[C@@H]2C(C)O)cc(OC)c1OC (stereo partly specified)	D1 antagonist -37
O=C(NCCCN1CCN(c2ccccc2F)CC1)C1CCCN(S(=O)(=O)c2cnc[nH]2)C1 (stereo unspecified)	D1 antagonist -53
CCn1c(C(=O)N2CCC(C(=O)N3CCN(c4cccc(C)c4C)CC3)CC2)cc2sccc21	none
O=c1[nH]c(C2CCN(S(=O)(=O)Cc3ccccc3)CC2)nc2c1nnn2Cc1cccc(Cl)c1	none
CC1CCCCN1c1cc2c(cc1F)c(=O)c(S(=O)(=O)c1ccccc1)cn2Cc1ccccc1 (stereo unspecified)	none
COc1cccc(-c2nn(-c3ccc(C)cc3)cc2C(=O)N(C)CC(=O)Nc2cccc(F)c2)c1	D1 antagonist -32.2 (no result: D1 PAM)
Cc1ccc(N2C(=O)[C@@H]3CSC(c4ccc(Cl)cc4)N3C2=O)cc1 (stereo partly specified)	none
Cc1ccc(C)c(Sc2ccc(NC(=O)CCN3C(=O)NC4(CCCC4)C3=O)cc2)c1	D1 antagonist -33.0
O=C(COC(=O)c1ccc(Cl)cc1[N+](=O)[O-])NC(=O)c1ccccc1	none
COC(=O)c1cc(CNC(=O)c2ccc(O)c(Cl)c2)ccc1OC	none
[O-][n+]1c2c(c3c4non(O)c4ccc31)CCCC2	D1 antagonist -31
C1=C(c2ccc(-c3ccccc3)cc2)Nc2ncnn2C1c1ccco1 (stereo unspecified)	D1 agonist 61, TRHR ag 30
CCC(C)NC(=O)c1cn(CC)c2ccc(S(=O)(=O)N(C)C)cc2c1=O (stereo unspecified)	none
CCOc1cc(S(=O)(=O)Nc2ncn[nH]2)ccc1Br	D1 antagonist -52
CNC(=O)c1cc(S(=O)(=O)N2CC(C)OC(C)C2)ccc1N1CCOCC1 (stereo unspecified)	none
COc1ccccc1CCNC(=O)c1ccc(NC(=O)N2CC(C)Sc3ccccc32)cc1 (stereo unspecified)	none
CCOc1ccccc1N(C)C(=O)c1nn(-c2ccc(C)cc2)c(=O)c2c1c1ccccc1n2C	none
CCOc1ccc2oc(=O)cc(CN3CCN(c4ccccc4OC)CC3)c2c1	TRHR enhancer 47
O=C(NCc1ccc(F)cc1)c1nnc(Cc2cccc(F)c2)o1	none
CN(C)C(=O)C(CCN1CCC(O)(c2ccc(Cl)cc2)CC1)(c1ccccc1)c1ccccc1	D1 agonist 40
C=C(C)COc1ccc(C2NC(=O)c3ccccc3O2)cc1OCC (stereo unspecified)	D1 antagonist -49.1
Cc1ccc(C)c2sc(N3CCN(C(=O)c4ccc([N+](=O)[O-])o4)CC3)nc12	none
CCOc1ccc(-c2c(C(=O)N/N=C/c3cccs3)nnn2-c2nonc2N)cc1	none
Cc1nnc(NC(=O)c2cccc(NC(=O)C(C)C)c2)s1	none
CN(C)CCCNC(=O)c1cc(C(=O)Cc2ccccc2)c[nH]1	TRHR enhancer 33.9
O=C(CSc1cccc[n+]1[O-])NCC1CCCCC1	D1 antagonist -69
COc1ccc(Cn2c(-c3ccccc3)nc3c(c(=O)c4ccccc4n3C)c2=O)cc1	D1 PAM 40
Cc1nc2cc(N=NC3=C(O)CCCC3=O)ccc2s1	none
O=C1CCCC2=C1C(c1ccc(O)cc1)c1c(ccc3ccccc13)N2 (stereo unspecified)	D1 antagonist -52.8
COc1ccc(-n2cc(C(=O)Oc3cc(C)cc(C)c3)c3ccccc3c2=O)cc1	none
C=CCOC(=O)C1=C(C)NC(SCC(=O)Nc2nccs2)=C(C#N)C1c1cccs1 (stereo unspecified)	D1 antagonist -75.5
CN(C)CCN(C(=O)C1CCN(S(=O)(=O)c2cccs2)CC1)c1nc2ccc(F)cc2s1	none
C=C(C)CSC1=C(C#N)C(c2ccsc2)CC(=O)N1 (stereo unspecified)	D1 antagonist -38.9
Cc1nc2ccc([N+](=O)[O-])cc2c(=O)n1Cc1cccc(Br)c1	none
Cc1ccccc1CSc1nnc2[nH]c(=O)cc(C)n12	none (no result: D1 antagonist)
CS(=O)(=O)N(Cc1ccc(Cl)cc1)c1ccc(C(=O)NCCC2=CCCCC2)cc1	none
C=CCn1c(=O)c(C(=O)OCC)c(O)c2ccccc21	none
Cc1ccc2nc(Nc3nc(-c4ccccc4)cc(=O)[nH]3)nc(C)c2c1	none
CC(C)N1CCc2c(sc(NC(=O)c3ccc(C(=O)c4ccccc4)cc3)c2C(N)=O)C1	none
COc1ccc(C(=O)NC2CC2)cc1OC1CCN(Cc2ccc(F)cc2)CC1	D1 antagonist -40.4
Cc1cccc(-c2nn(-c3ccccc3)cc2C(=O)N(C)CC(=O)Nc2ccc(N3CCOCC3)cc2)c1	D1 antagonist -71.4
COc1cc(C)c(C)cc1S(=O)(=O)Nc1cccc(-c2ccc(N3CCOCC3)nn2)c1	D1 antagonist -69
CCn1cc(C(=O)OCC(=O)N(C)C2CCS(=O)(=O)C2)c(=O)c2ccc(C)nc21 (stereo unspecified)	TRHR enhancer 31
COc1ccc(NC(=O)c2ccc(COc3ccccc3)o2)c(OC)c1	D1 antagonist -31
Nn1c(SCc2ccc(F)cc2)nnc1-c1ccncc1	none
Cc1csc(CNc2ncnc3ccc(-c4ccccc4Cl)cc23)c1	none
CCOC(=O)c1c(NC(=O)c2ccc(S(=O)(=O)N(C)C3CCCCC3)cc2)sc2c1CCN(C(C)C)C2	D1 agonist 55.8, TRHR ag 31.5
